D2 PAM-1: positively modulates the human D2 dopamine receptor allosterically; potentiation, % at 10 µM; HEK293 T-REx D2, calcium flux, EC20 dopamine potentiation; hit rate 0.34% among 340,000;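 active = potentiation over 3 SD above the plate norm, cut at about 30% in these data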
Target sequence (P14416 whole entry, looked up): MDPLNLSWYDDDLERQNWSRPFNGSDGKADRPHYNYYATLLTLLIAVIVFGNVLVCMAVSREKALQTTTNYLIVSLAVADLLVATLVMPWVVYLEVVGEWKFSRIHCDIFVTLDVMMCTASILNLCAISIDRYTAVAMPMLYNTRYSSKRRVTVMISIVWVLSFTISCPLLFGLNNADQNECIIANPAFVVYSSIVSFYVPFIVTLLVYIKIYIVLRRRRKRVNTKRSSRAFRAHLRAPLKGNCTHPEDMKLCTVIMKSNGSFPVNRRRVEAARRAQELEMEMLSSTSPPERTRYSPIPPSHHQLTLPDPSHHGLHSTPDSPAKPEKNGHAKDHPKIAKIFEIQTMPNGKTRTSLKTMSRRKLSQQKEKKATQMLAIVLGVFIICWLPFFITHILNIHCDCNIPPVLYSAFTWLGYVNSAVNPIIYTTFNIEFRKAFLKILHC
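Primary screen. Calcium kinetics in induced HEK293 T-REx D2 cells: compound pre-addition 180 s, EC20 dopamine, 180 s more.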
D2 ag-1: agonists of human D2 dopamine receptor. P14416. HEK293 T-REx D2 cells, calcium flux agonist mode. activation, % at 2 µM. hit rate 0.53% among 340,000;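 active = activation over 3 SD above normal in the single-dose calcium agonist read, cut at about 30% in these data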
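Tetracycline-induced HEK293 Trex cells with D2 receptor force-coupled to calcium signaling, plated overnight at 30 C and loaded with no-wash calcium dye. Calcium flux read kinetically for 180 s after compound addition; responses flag agonists.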
D2 PAM-2: human D2 receptor positive allosteric modulation; P14416; DiscoveRx D2 beta-arrestin cells, luminescence, 90 min; 100% = 57 uM dopamine signal; potentiation, % (no concentration beside the values); hit rate 0.23% among 360,000; AID 624464; in the data active = potentiation above about 50%; inconclusive = mostly about 30% to 49%
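PathHunter D2 cells, attached overnight at 37 deg C, received compound in DMSO plus dopamine at EC20 (50 nM final) for 90 min at 37 deg C. Beta-arrestin recruitment was read as luminescence after 1 h with detection reagent at ambient temperature.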
D2 ag-2: agonists of human D2 dopamine receptor (beta-arrestin). P14416. DiscoveRx PathHunter D2 beta-arrestin, luminescence, 90 min; 100% = 57 uM dopamine signal. activation, % (test concentration not listed). hit rate 0.084% among 360,000. AID 624465; in the data active = activation above about 40%; inconclusive = between about 15% and that limit
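DiscoveRx PathHunter D2 beta-arrestin cells (2,100/well) attached overnight, then compound-stimulated 90 min at 37 C in HBSS/10 mM HEPES/0.1% Tween-20 buffer; beta-galactosidase complementation read by luminescence after 1 h at ambient temperature. Dopamine 57 uM final (EC100) as control.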
D2 antagonist: D2 dopamine receptor (human) antagonism; HEK293 TREx D2 cells, calcium flux, dopamine EC80; AID 485344; inhibition, % at 10 µM; hit rate 2% among 340,000; P14416; in the data active = inhibition above about 30%; inactive = below that, where a call was filed
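Dopamine at EC80 is the agonist stimulus; test compounds precede it by 180 s. Calcium flux read kinetically in a force-coupled, inducible HEK293 T-REx D2 cell line.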
Each line names hits and unclear results; the compound was inactive in the other large screens. This is a sample that favours compounds with a hit; in the whole collection about 2.4% have one here.

COC(=O)c1ccc(C)c(NC(=O)Cn2cnc3ccccc3c2=O)c1	D2 antagonist 35
O=C(Oc1ccccc1C(=O)N1CCOCC1)c1cccc(Br)c1	D2 antagonist 47
CC(O)CNCCCOc1cccc(C(F)(F)F)c1 (centres undefined)	D2 antagonist 34
O=C(Nc1ccc(F)cc1F)c1ccc2c(c1)CCN2S(=O)(=O)c1ccc(Cl)cc1	none (no result: D2 PAM-2, D2 ag-2, D2 antagonist)
CCOC(=O)c1ccc(NC(=O)C2CCCN(c3ncnc4onc(-c5ccc(F)cc5)c34)C2)cc1 (centres undefined)	none (no result: D2 PAM-2, D2 ag-2, D2 antagonist)
O=S(=O)(c1cccs1)N1CCN(C/C=C/c2ccccc2)CC1	none
COc1ccc(CCNC(=O)CCc2c(C)nc3c(c(C)nn3-c3ccccc3)c2C)c(OC)c1	none (no result: D2 PAM-2, D2 ag-2, D2 antagonist)
Cn1c(CCN2CCCC2)nc2cc(NS(=O)(=O)c3ccc(F)cc3)ccc21	none (no result: D2 PAM-1, D2 ag-1, D2 antagonist)
COc1ccccc1C(=O)N1CCC(N2CCN(c3ccccc3OC)CC2)CC1	D2 antagonist 37.7
CCOC(=O)c1c(N)n(-c2ccc(CC)cc2)c2nc3ccccc3nc12	none (no result: D2 PAM-2, D2 ag-2, D2 antagonist)
COc1ccc(C(=O)c2nccc3cc(OC)c(OC)cc23)cc1OC	D2 PAM-2 94, D2 ag-2 inconclusive
CCOC(=O)c1ccc(N2C(=O)c3[nH]nc(-c4ccccc4)c3C2c2ccc(CC)cc2)cc1 (centres undefined)	none (no result: D2 PAM-2, D2 ag-2, D2 antagonist)
CN(C)S(=O)(=O)c1ccc(-c2csc(N/N=C/c3ccc(O)cc3)n2)cc1	D2 PAM-2 56.8, D2 ag-2 inconclusive
CC(=O)Nc1ccc(NC(=O)CSc2cn(CC(=O)N(C(C)C)C(C)C)c3ccccc23)cc1	none (no result: D2 PAM-2, D2 ag-2, D2 antagonist)
O=C(NC1CCCC1)c1ccc2c(c1)N(Cc1ccccc1)CCS2	none
CCN(c1ccc(OC)cc1)S(=O)(=O)c1ccc2[nH]c3c(c2c1)CCCCC3	none (no result: D2 PAM-2, D2 ag-2, D2 antagonist)
CNc1snc(C)c1C(=O)OCC(=O)N(C)c1ccccc1	none
O=C(N[C@H]1CC1c1ccccc1)c1ccc([N+](=O)[O-])cc1 (some centres undefined)	D2 antagonist 32.9
CCC(C)N1CC23C=CC(O2)C(C(=O)OC)C3C1=O (centres undefined)	D2 antagonist 31
COc1cc(-c2noc(CCC(=O)Nc3cc(C)ccc3C)n2)cc(OC)c1OC	none (no result: D2 PAM-2, D2 ag-2, D2 antagonist)
Cn1c(=O)c2c(nc(N/N=C/c3cccs3)n2C)n(C)c1=O	none
CCc1ccc(CNC(=O)CN2C(=O)C3CCCCN3c3ccc(C(=O)N4CCCC4)cc32)cc1 (centres undefined)	none (no result: D2 PAM-2, D2 ag-2, D2 antagonist)
Cc1cc(NC(=O)CSc2ccccc2)no1	none
O=C(Nc1ccccc1)c1ccccc1CCc1ccccc1	D2 antagonist 32
CC(=O)Nc1ccc(OC(=O)c2ccc(Br)c([N+](=O)[O-])c2)cc1	D2 antagonist 30
COc1cc(OC)cc(C(=O)OCC(=O)Nc2ccc3[nH]c(=O)[nH]c3c2)c1	D2 antagonist 36
Cc1cc(Br)ccc1OCCCCN1CCC(C)CC1	D2 antagonist 35.1
Cc1ccc(C(=O)N/C(N)=N/c2nc3ccccc3o2)cc1	D2 antagonist 53
COc1ccc2c3c(ccc2c1)C(=O)/C(=C/O)CC3	D2 PAM-2 52.3, D2 ag-2 inconclusive (no result: D2 PAM-1, D2 ag-1, D2 antagonist)
CCOc1ccccc1N(CC)C(=O)c1cc2c(=O)n(CC)c3ccccc3c2s1	none (no result: D2 PAM-2, D2 ag-2, D2 antagonist)
CC1(C)CC(=O)c2sc(NS(=O)(=O)Cc3ccccc3)nc2C1	D2 PAM-1 34
O=c1[nH]c2ccccc2cc1CN(CC1CCCO1)S(=O)(=O)c1ccccc1 (centres undefined)	D2 antagonist 35
CCOc1ccccc1CN1CCc2nc(N3CCN(c4ccccc4F)CC3)ncc2C1	none (no result: D2 PAM-1, D2 PAM-2, D2 ag-2, D2 antagonist)
CCOc1ccc(C(=O)Nc2c3c(nn2C(C)(C)C)CSC3)cc1OCC	D2 antagonist 30
COC(=O)CS(=O)(=O)c1nc2ccccc2nc1N1CCCCC1	none (no result: D2 PAM-2, D2 ag-2, D2 antagonist)
O=C1c2cccc3c(O)ccc(c23)C(=O)N1Cc1ccco1	D2 ag-1 61
CCNC(=O)c1c(NC(=O)c2nc(S(=O)(=O)CC)ncc2Cl)sc2c1CCCC2	none (no result: D2 PAM-1, D2 PAM-2, D2 ag-2, D2 antagonist)
CCNCc1nc2cc(OC)c(OC)cc2c(=O)[nH]1	D2 antagonist 33
Cn1cc(Cl)c(C(=O)N/N=C/c2ccc(OS(=O)(=O)c3ccccc3)cc2)n1	D2 PAM-1 40
NC(N)=Nc1cc2ccccc2c2ccccc12	D2 ag-1 68, D2 antagonist 38 (no result: D2 PAM-2, D2 ag-2)
Cc1ccccc1C(=O)NC(=S)Nc1ccccc1C(F)(F)F	D2 antagonist 50
COc1cc(NC(=O)c2ccc(-c3nc(COc4ccccc4)c(C)o3)cc2)cc(OC)c1	none (no result: D2 PAM-2, D2 ag-2, D2 antagonist)
Cc1cc(C)cc(NC(=O)C(Cc2ccccc2)N2Cc3ccccc3C2=O)c1 (centres undefined)	none (no result: D2 PAM-2, D2 ag-2, D2 antagonist)
O=C1C2CCCCN2C(=O)N1CCCCN1CCN(c2cccc(Cl)c2)CC1 (centres undefined)	D2 antagonist 92
COc1ccc(OCC(=O)N2CCN(C(=O)c3cccc(F)c3)CC2)cc1	none
CCOc1ccc2nc(NC(=O)COC)sc2c1	D2 PAM-1 34
CCCC12CN3CC(C)(CN(C1)C31C(=O)Nc3ccc(C)cc31)C2=O (centres undefined)	none
CC1=CC(C)(C)Nc2ccc(OC(=O)c3ccco3)cc21	D2 PAM-2 51
CCc1[nH]nc(C(=O)N2CCCC(Nc3cccc(F)c3)C2)c1C (centres undefined)	D2 PAM-2 75.3
COc1cccc(N2CC(NC(=O)COc3ccccc3F)CC2=O)c1 (centres undefined)	none (no result: D2 PAM-2, D2 ag-2, D2 antagonist)
CCN(CC(=O)Nc1ccc(NC(C)=O)cc1)C(=O)c1c(C)nn(-c2ccc(F)cc2)c1Cl	none (no result: D2 PAM-1, D2 ag-1, D2 antagonist)
Cc1ccc(N(CC(=O)NCc2ccc(F)cc2)S(=O)(=O)c2cccs2)cc1	D2 antagonist 46
CCn1c2ccccc2c2cc(NC(=O)c3cccc([N+](=O)[O-])c3)ccc21	D2 antagonist 42.0
Cc1oc(-c2ccccc2F)nc1CN1CCC(C(=O)NCCC2=CCCCC2)CC1	D2 antagonist 32
Cc1sc2ncnc(N3CCC(C(=O)NNC(=O)COc4ccc(Cl)cc4)CC3)c2c1C	none (no result: D2 PAM-1, D2 ag-1, D2 antagonist)
O=C(NCc1ccccc1Cl)C(=O)NCC(c1cccs1)S(=O)(=O)c1cccs1 (centres undefined)	none (no result: D2 PAM-2, D2 ag-2, D2 antagonist)
CCOCCCNC(=O)Cn1ncc2c([nH]c3ccccc32)c1=O	none (no result: D2 PAM-2, D2 ag-2, D2 antagonist)
CCc1cc2cccc(C)c2nc1SCC(=O)c1ccc(NC(C)=O)cc1	D2 antagonist 46.6
CC1=NN(c2cccc(F)c2)C(=O)/C1=C/c1ccc(N(C)C)cc1	D2 antagonist 32
CCOC(=O)c1c(C)oc2nc(C)nc(NCCCN3CCN(c4cccc(C)c4)C(C)C3)c12 (centres undefined)	none (no result: D2 PAM-2, D2 ag-2, D2 antagonist)
Cc1cccc(NS(=O)(=O)c2ccc3c(c2)CC(C)N3C(=O)C2CCC2)c1C (centres undefined)	none (no result: D2 PAM-2, D2 ag-2, D2 antagonist)
CC1(C)Cc2c(c(N3CCOCC3)nc3sc(C(N)=O)c(N)c23)CO1	none
N#CC1=C(N)OC2=C(CC/C2=C\c2ccc(F)cc2)C1c1ccc(F)cc1 (centres undefined)	D2 ag-1 40, D2 antagonist 37 (no result: D2 PAM-2, D2 ag-2)
O=C(Nc1ccc(N2CCCCC2)cc1)c1cccnc1	D2 antagonist 34
